Tb PYK inh: inhibitors of Trypanosoma brucei pyruvate kinase; TbPYK enzyme, Kinase-Glo Plus ATP luminescence, 45 min; Q57TT1; Potency, µM (highest dose often 76.8 µM), inactives show top-dose activity, negative = inhibition, hits mostly inhibitors; hit rate 0.12% among 410,000; further: potency means the concentration at half of the fitted maximal effect; on the % scale 0 is the no-effect control and ±100 the full control effect; nearly all actives have a fitted effect of over 50% in size
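T. brucei PYK with substrate was exposed to pin-transferred compounds across a concentration series, then started with 130 uM ADP (final). After 45 min at room temperature, Kinase-Glo Plus luminescence was read, normalized and curve-fitted.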
Giardia FBPA inh: Giardia lamblia aldolase inhibition; A8B2U2; purified Giardia FBPA; Potency, µM (doses to about 59.6 µM), for the others: top-dose activity, negative = inhibition, hits mostly inhibitors; hit rate 0.71% among 290,000; AID 2451; further: potency means the concentration at half of the fitted maximal effect; on the % scale 0 is the no-effect control and ±100 the full control effect; nearly all actives have a fitted effect of over 55% in size
Target sequence (A8B2U2 whole entry, looked up): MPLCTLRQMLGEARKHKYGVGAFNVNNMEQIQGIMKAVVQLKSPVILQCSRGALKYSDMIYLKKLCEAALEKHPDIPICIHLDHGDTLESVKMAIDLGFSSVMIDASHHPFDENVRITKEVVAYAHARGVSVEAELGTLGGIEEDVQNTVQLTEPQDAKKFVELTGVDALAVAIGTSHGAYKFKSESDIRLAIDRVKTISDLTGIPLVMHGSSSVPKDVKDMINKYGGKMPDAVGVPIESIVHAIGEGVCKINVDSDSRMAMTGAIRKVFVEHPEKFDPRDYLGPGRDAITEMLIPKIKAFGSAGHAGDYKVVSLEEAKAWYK
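Giardia FBPA (40 nM reagent) was preincubated 10 min at RT with compound (up to 57.5 uM final), then substrate plus GAPDH/TPI/NAD/arsenate coupling system with diaphorase/resazurin was added; resorufin fluorescence (525/598 nm) was read after 20 min.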
Cycloheximide cs: counter-screen hit for Shiga toxin inhibitors, cycloheximide | cell reporter, cycloheximide protein synthesis inhibition counterscreen | AID 2314 | max response, % | hit rate 12% among 300,000; in the data active means max response mostly above about 13%, no sharp cut-off; inactive means mostly below about 14%; further: read at 38.3 µM for the half of the compounds with a filed dose; 0% is about no effect
RE007 growth inh: less growth of the S. pombe RE007 Vpr strain; hit rate 0.21% among 360,000; S. pombe RE007 Vpr strain, BacTiter-Glo ATP luminescence, 24 h; AID 651644; Potency, µM (series often up to 92.2 µM), without a hit: top-dose activity change, negative = less growth, usual class: inhibitors; active means well fitted falling curve with a large enough effect; inconclusive means small, poorly fitted or top-dose-only effect; inactive means no such curve, though single readings can be large or run the other way; further: potency means the concentration at half of the fitted maximal effect; on the % scale 0 is the no-effect control and ±100 the full control effect; nearly all actives have a fitted effect of over 50% in size
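Fission yeast RE007 carrying one integrated HIV-1 vpr copy, seeded at OD 0.01 in PMG+AL medium with 23 nL pinned compound. Grown 24 h at 30 degrees; viability read by BacTiter-Glo luminescence after 5 min.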
Shiga inhibitor: blocks Shiga toxin action in Vero cells; Vero cells, Shiga toxin protein synthesis inhibition reporter; inhibition, % at 38.7 µM; hit rate 9.2% among 290,000; AID 2315; in the data active means inhibition mostly above about 28%, no sharp cut-off; inactive means mostly below about 43%; further: 0% is about no effect
LmPK inhibitor: LmPK (Leishmania mexicana) enzyme inhibition | AID 1721 | Q27686 | purified LmPK, Kinase-Glo ATP luminescence, 1 h | hit rate 0.37% among 290,000 | Potency, µM (highest dose often 57.5 µM), for inactives: at the top dose activity change, negative = inhibition, most hits filed as inhibitors; further: potency means the concentration at half of the fitted maximal effect; on the % scale 0 is the no-effect control and ±100 the full control effect
Target sequence (Q27686 whole entry, looked up): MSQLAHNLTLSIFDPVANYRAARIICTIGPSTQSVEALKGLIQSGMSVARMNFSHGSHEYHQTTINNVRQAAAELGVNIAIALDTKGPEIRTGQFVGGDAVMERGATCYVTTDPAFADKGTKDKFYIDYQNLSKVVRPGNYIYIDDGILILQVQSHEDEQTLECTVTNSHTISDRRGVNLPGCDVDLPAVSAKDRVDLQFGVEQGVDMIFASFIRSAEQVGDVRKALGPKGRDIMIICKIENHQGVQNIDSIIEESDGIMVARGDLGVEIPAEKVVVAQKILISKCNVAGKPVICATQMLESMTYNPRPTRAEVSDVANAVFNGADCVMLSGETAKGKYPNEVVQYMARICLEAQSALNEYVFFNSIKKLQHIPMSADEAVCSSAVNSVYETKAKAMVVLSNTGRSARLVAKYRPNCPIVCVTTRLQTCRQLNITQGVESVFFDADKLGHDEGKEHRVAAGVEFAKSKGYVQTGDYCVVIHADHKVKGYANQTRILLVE
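In 50 mM imidazole pH 7.2 with 7 mM MgCl2, LmPK (0.1 nM) turned over PEP (0.5 mM) and ADP (0.1 mM) for 1 h at room temperature. Luciferase read-out of ATP.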
Active calls of the source: *; ? = inconclusive; · = no result given; [ ] = dose if it differs, or a comment. Only a selection was taken, and hits are over-represented in it overall. Unless noted, the call rests on the fitted dose curve; in most records, active means well fitted curve in the direction sought with a large enough effect; inconclusive means small, poorly fitted or top-dose-only effect, or another doubt; inactive means no such curve, though single readings can be large; an effect the other way counts as inactive or inconclusive.

SMILES | Tb PYK inh | Giardia FBPA inh | Cycloheximide cs | RE007 growth inh | Shiga inhibitor | LmPK inhibitor
O=C(Nc1ccccc1O)c1ccc(NC(=O)C2CC2)cc1 | -12.5% | 18.6% | 38.6* | -15.9% | 82.7* | -7.5%
CCc1nc(Nc2cccc(OC)c2)c2oc3ccccc3c2n1 | 2.1% | -17.1% | 21.7* | 15.5% | 26.6 | -3.0%
CCOC(=O)OCC1OC(c2ccc(C(C)=O)cc2)C=CC1OC(=O)OCC (stereo not drawn) | · | -1.4%[12.9 µM] | · | · | · | ·
COCCNC(=O)C1CCCN(C(=O)c2cc(-c3ccccc3)cs2)CC1 (stereo not drawn) | 2.2% | · | · | 10.1% | · | ·
CCC1(c2ccc(F)cc2)NC(=O)N(CC(=O)Nc2ccc(C)c(S(=O)(=O)N3CCOCC3)c2)C1=O (stereo not drawn) | 2.8% | -5.4% | 7.7 | 3.2% | -6.3 | 5.7%
Nc1nonc1C(=O)N/N=C/c1ccc(Br)o1 | -3.7% | -10.3% | 38.9* | 5.5% | 72.5* | -12.2%
CCOc1ccc(CNCc2c(C(=O)O)c(C)n(Cc3c(F)cccc3Cl)c2C)cc1OC | -11.0% | · | · | · | · | ·
COc1ccccc1NC(=O)C(=O)c1cn(CC(=O)N2CCOCC2)c2ccccc12 | 3.7% | · | 12.2* | -1.0% | 34.7* | -10.3%
C/C(=N\Nc1ccccn1)c1ccc(Br)s1 | -5.0% | · | · | ? | · | ·
CC1CCCCN1C(=O)CSc1nc(-c2ccccc2)cn1N (stereo not drawn) | 2.1% | 1.4% | 24.9* | 3.6% | 46.4* | 3.1%
CC1(Cc2ccccc2OC(F)(F)F)C(=O)Nc2ccc(-c3ccsc3)cc21 (stereo not drawn) | 3.9% | · | · | 14.3% | · | ·
Cc1ccc(CNc2ncnc3ccc(-c4ccc(CO)o4)cc23)o1 | 1.3% | · | · | · | · | ·
COc1ccc(S(=O)(=O)Nc2ncccn2)cc1 | -3.8% | 1.3% | 9.0 | 0.2% | 17.0 | 0.3%
COc1ccc(OC)c2nc(-c3ccncc3)ccc12 | -5.1% | 6.3% | 15.0* | -11.5% | 8.5 | 0.8%
C=CCn1c(COC)nnc1SCC(=O)c1ccc(F)cc1 | ? | -4.5% | 15.7* | -11.1% | 44.3* | -8.2%
COc1ccc(C(=O)n2nc(-c3ccco3)nc2NCc2cccs2)cc1OC | 1.4% | · | · | · | · | ·
Cc1cc2nc(-c3ccc(NC(=O)c4ccccc4F)cc3)oc2cc1C | 0.0% | · | · | · | · | ·
CC(C)(C)NC(=O)[C@@H]1CN(Cc2cccnc2)CCN1C[C@@H](O)C[C@@H](Cc1ccccc1)C(=O)N[C@H]1c2ccccc2C[C@H]1O | 4.3% | · | · | -19.6%[18.4 µM] | · | ·
CN(C)c1ccc(CNC(=O)c2ccc(Cn3c(=O)c4cccn4c4cccnc43)cc2)cc1 | -3.9% | · | · | · | · | ·
CSc1ccc(/C=C/C(=O)c2ccc(NC(=O)Cc3ccccc3)cc2)cc1 | 3.1% | -0.5% | 12.9 | -13.7% | -2.2 | -3.1%
CCCC[C@@H]1CCCO[C@@](C(=O)NCCN2CCOCC2)(C(F)(F)F)C1 | · | -0.2% | -4.1 | · | -2.5 | ·
COC1CCN(C(=O)C2CCC(=O)N(CCc3cccc(F)c3)C2)CC1 (stereo not drawn) | -1.0% | · | 28.3* | 9.8% | 22.7 | -8.8%
CC(C)Nc1nc(NCCOc2ccccc2)c2sccc2n1 | -2.5% | · | · | -15.2%[18.4 µM] | · | ·
Cc1ccc(S(=O)(=O)Nn2c(C)nnc2-n2nc(C)cc2C)cc1 | -19.4% | ? | -2.7 | -8.4% | 26.4 | -5.0%
COc1ccc(CCNC(=O)c2cc3c(=O)n4ccccc4nc3n(Cc3ccco3)c2=N)cc1OC | 5.1% | · | 14.7* | 3.7% | 18.3 | -7.0%
SMILES | Tb PYK inh | Giardia FBPA inh | Cycloheximide cs | RE007 growth inh | Shiga inhibitor | LmPK inhibitor
CC(C)[C@@H]1NC(=O)[C@H](CCCCN)NC(=O)[C@@H](Cc2c[nH]c3ccccc23)NC(=O)[C@H](Cc2ccc(O)cc2)NC(=O)[C@@H](NC(=O)[C@H](N)Cc2ccccc2)CSSC[C@@H](C(=O)N[C@@H](Cc2c[nH]c3ccccc23)C(N)=O)NC1=O | · | 0.3% | -14.6 | · | -8.7 | ·
COc1ccc(CCNC(=O)Cc2c(C)c3cc4c(C)coc4c(C)c3oc2=O)cc1 | 5.2% | · | · | · | · | ·
CCOc1ccc(NC(=O)CN2C(=O)CSC2=O)cc1 | -1.5% | 2.8% | 15.4* | -9.5% | 79.2* | -14.3%
CCc1cccc(NS(=O)(=O)c2csc(C(N)=O)c2)c1 | -5.3% | 3.6% | -2.1 | 3.2% | -11.7 | 5.9%
COc1ccc(OC)c(C2=Nn3c(nnc3-c3ccccc3C)SC2)c1 | · | -15.6% | 8.4 | · | -10.2 | ·
COC(=O)Nc1c(-c2ccccc2)nc2ccc(Cl)cn12 | -16.4% | -6.6% | -2.5 | -7.2% | -3.5 | -0.3%
CCOC(=O)/C(C#N)=C\c1ccc(CC)s1 | 3.5% | 0.1% | 79.6* | -29.6% | 101.9* | -2.7%
O=C(COC(=O)c1ccccc1SCC(=O)N1CCCC1)NCc1ccccc1 | -4.8% | · | · | 19.9% | · | ·
O=C(N/N=C1/CCCc2ccccc21)C(c1ccccc1)c1ccccc1 | 1.4% | 2.6% | 1.0 | 8.8% | 61.4* | 5.0%
O=C(NCCc1ccccn1)c1cncc(Br)c1 | 34.4% | 16.0% | 19.6* | 12.6% | 37.1 | -3.1%
NC1=C(Br)C(=O)c2ccccc2C1=O | -5.8% | ? | 31.4* | 11.2µM* | 81.1* | -29.4%
CCOC(=O)c1cc2c(=O)c3ccccc3oc2nc1C | -0.9% | 4.4% | 39.9* | 1.8% | 102.8* | -4.4%
O=C(Nc1ccc2c(c1)CCCN2C(=O)c1cccs1)c1ccccc1 | -19.7% | 4.8% | 35.9* | -1.0% | 36.3* | 2.6%
CNC(=O)COc1coc(CN2CCN(c3cccc(Cl)c3)CC2)cc1=O | 2.9% | 15.3% | -2.4 | 7.0% | -3.8 | 3.1%
CCC(C)(C)NC(=O)COc1ccc(C(=O)c2ccccc2)cc1 | 1.9% | 0.5% | 22.5* | -1.1% | 53.8 | 8.1%
CCS(=O)(=O)n1nc(-c2ccc(C)cc2)nc1N | 2.7% | 2.7% | 9.4* | 1.9% | 8.8 | 1.6%
Cc1ccc(NC(=O)c2ccc3nc[nH]c3c2)nc1 | -0.8% | · | -5.0 | 1.9% | -17.3 | 1.8%
O=C(Nc1ccc2c(c1)CCC2)c1ccc(Br)o1 | -3.5% | -20.8% | 44.5* | ? | 76.0* | -29.4%
CCOC(=O)C1(Cc2ccccc2C)CCCN(C(=O)c2ccoc2)C1 (stereo not drawn) | 2.1% | · | 44.4* | 6.1% | 71.2* | -4.4%
N/C(CC1CC1(Cl)Cl)=N\OC(=O)c1ccccc1 (stereo not drawn) | 4.8% | 2.9% | 45.0* | -16.1% | 70.9* | -0.9%
CCC1CCCCN1CCNC(=O)CCS(=O)(=O)c1ccc(Br)cc1 (stereo not drawn) | 6.6% | 2.4% | 1.2 | -8.7% | -5.2 | 6.8%
Cc1ccc(F)cc1CNC(=O)C1CCC(=O)N(CCCN2CCCC2=O)C1 (stereo not drawn) | -4.5% | · | 22.3* | 6.3% | 18.4 | 6.0%
Cc1c(C(=O)N2CCCCC2)sc(NC(=O)C2CC2)c1C#N | 9.0% | -8.6% | 3.2 | -2.0% | 2.1 | -1.6%
CCc1nn(CC(=O)NCc2ccc(OC)c(OC)c2)c(=O)c2cc3sc(C)cc3n12 | -2.5% | · | · | · | · | ·
Cc1cccnc1C(NC(=O)C1CCN(CCCc2ccccc2)CC1)c1ccc(F)cc1 (stereo not drawn) | 1.3% | · | · | -16.7% | · | ·
CC(=O)Nc1ccc(NC(=O)C2CCN(S(C)(=O)=O)CC2)cc1 | 0.9% | · | · | -3.4% | · | ·
O=C(Nc1ccc(N2CCN(C(=O)c3ccco3)CC2)cc1)c1ccccc1 | -8.4% | -6.7% | 11.8* | -26.2% | 13.8 | -3.0%
